Assay results as given in PubChem BioAssay (NCATS).
Records with an inconclusive call do not appear. Active and inactive are the calls of the source. Calls follow the shape of the dose curve; as a rule, active = well fitted curve in the direction sought with a large enough effect; inconclusive = small, poorly fitted or top-dose-only effect, or another doubt; inactive = no such curve, though single readings can be large; an effect the other way counts as inactive or inconclusive.

Experiments:
[1] = Cellular Toxicity (caspase-3) NIH 3T3 (AID 666);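 also: caspase signal read after 16 h compound exposure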
Outline: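 Mouse NIH 3T3 fibroblasts (1000 cells/well) were treated with compound for 16 hr at 37°C in complete medium; caspase-3/7 activity was read by Caspase-Glo luminescence. Normalized to DMSO and 100 uM tamoxifen; AC50 from Hill fits.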

[2] = Cellular Toxicity (caspase-3) Renal Proximal Tubule (AID 667);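 also: cells exposed to compound for 16 hours at 37 °C before detection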
Outline: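 Freshly isolated primary rat kidney proximal tubule cells, 1000/well, treated 16 hr at 37 °C, then Caspase-Glo 3/7 luminescence after 1 hr. Normalized to DMSO and 10 uM staurosporine; AC50 from Hill fit.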

[3] = biological target: Cytochrome P450 3A4 (Homo sapiens) (UniProt P08684); assay: qHTS Assay for Inhibitors and Substrates of Cytochrome P450 3A4 (AID 884); also: series mostly up to about 57 µM; nearly all actives have a fitted effect of over 50% in size
Sequence of Cytochrome P450 3A4 (Homo sapiens) (P08684 whole entry, looked up): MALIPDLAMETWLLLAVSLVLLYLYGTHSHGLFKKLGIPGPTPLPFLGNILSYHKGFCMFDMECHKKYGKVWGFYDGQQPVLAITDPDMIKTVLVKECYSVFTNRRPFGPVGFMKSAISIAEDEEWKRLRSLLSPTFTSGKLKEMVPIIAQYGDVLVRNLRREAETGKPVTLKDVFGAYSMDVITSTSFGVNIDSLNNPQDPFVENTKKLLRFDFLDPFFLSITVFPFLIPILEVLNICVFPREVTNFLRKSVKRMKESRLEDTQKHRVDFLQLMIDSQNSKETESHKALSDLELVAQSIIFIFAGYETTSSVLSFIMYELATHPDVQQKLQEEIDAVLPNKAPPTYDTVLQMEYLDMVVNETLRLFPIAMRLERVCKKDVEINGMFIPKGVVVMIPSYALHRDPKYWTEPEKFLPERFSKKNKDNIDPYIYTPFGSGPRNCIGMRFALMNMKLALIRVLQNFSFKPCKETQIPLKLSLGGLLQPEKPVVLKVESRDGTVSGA
Outline: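 20 nM human CYP3A4 with 25 uM Luciferin-PPXE (at KM) in 200 mM KPO4, preincubated 10 min with compound; NADPH regeneration started a 60 min RT reaction. Luciferin detected by luminescence, normalized to 57 uM ketoconazole as full inhibition.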

[4] = Cell Viability - LYMP2-001 (AID 921); also: series mostly up to about 92 µM; nearly all actives have a fitted effect of over 70% in size
Outline: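 Human lymphoblastoid LYMP2-001 cells, 2500 per well, in complete medium, treated 24 h at 37 C. Viability from cellular ATP by CellTiter-Glo luminescence; AC50 from Hill-equation fits of qHTS concentration-response.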

[5] = MultiTox-Fluor Cytotoxicity Assay - LYMP1-001 - Dead Cells (AID 946)
Outline: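 In this qHTS, 15 uM tetraoctylammonium bromide defined 100% and DMSO defined basal activity. Lymphoblastoid cells (LYMP1-001, 2500 per well) received compound for 16 hr at 37 C before a fluorogenic dead-cell substrate readout at 485/520 nm.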

[6] = MultiTox-Fluor Cytotoxicity Assay - LYMP1-001 - Live Cells (AID 947)
[7] = Cell Viability - LYMP1-002 - Assay at 16 hr (AID 948)
Outline: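 LYMP1-002 human lymphoblastoid cells, 2500/well, were treated with compounds for 16 hr at 37 C in complete medium. Viability was read as intracellular ATP by CellTiter-Glo luminescence, and AC50 was derived from a Hill fit to concentration-response data.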

[8] = MultiTox-Fluor Cytotoxicity Assay - LYMP1-002 - Live Cells (AID 955)
Outline: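 Human lymphoblastoid LYMP1-002 cells, 2500/well in complete medium, rested 5 hr at 37 C, then exposed to compounds for 16 hr at 37 C. Live-cell protease cleavage of GF-AFC read by fluorescence (Ex/Em 405/510) after 60 min at room temperature; AC50 from Hill fits.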

[9] = MultiTox-Fluor Cytotoxicity Assay - LYMP1-002 - Dead Cells (AID 960); also: nearly all actives have a fitted effect of over 60% in size
Outline: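 Human lymphoblastoid cells (LYMP1-002), 2500/well in complete medium, were exposed to compounds for 16 hr at 37 C. Dead-cell protease activity was read as bis-AAF-R110 fluorescence (Ex/Em 485/520), normalized to DMSO and 15 uM tetraoctylammonium bromide; AC50 from Hill fits.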

[10] = MultiTox-Fluor Cytotoxicity Assay - LYMP1-003 - Dead Cells (AID 961); also: nearly all actives have a fitted effect of over 70% in size
Outline: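 Acute toxicity is scored as increased dead-cell protease activity in human lymphoblastoid LYMP1-003 cells after 16 h compound exposure in complete culture medium. Activity is normalized to DMSO basal and 15 uM tetraoctylammonium bromide as full response.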

[11] = MultiTox-Fluor Cytotoxicity Assay - LYMP1-003 - Live Cells (AID 962);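 also: cytotoxic hits lower the live-cell protease signal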
Outline: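 LYMP1-003 human lymphoblastoid cells (2500/well) in complete medium were preincubated 5 hr at 37 C, then exposed to compounds for 16 hr at 37 C. Live-cell protease cleavage of GF-AFC read by fluorescence (Ex/Em 405/510); AC50 from Hill fits.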

[12] = Cell Viability - LYMP1-003 - Assay at 24 hr (AID 963)
Outline: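 Human lymphoblastoid LYMP1-003 cells (2500/well) were rested 5 hr at 37 C, then exposed to compounds in complete medium for 24 hr at 37 C. Cellular ATP was quantified by CellTiter-Glo luminescence, and AC50 values came from Hill fits of concentration-response data.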

[13] = Cell Viability - LYMP1-003 - Assay at 40 hr (AID 964); also: series mostly up to about 92 µM; nearly all actives have a fitted effect of over 60% in size
Outline: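 Human lymphoblastoid LYMP1-003 cells, 2500/well in complete medium, rested 5 hr at 37 C, then exposed to compounds for 40 hr at 37 C. Viability read as intracellular ATP by CellTiter-Glo luminescence; AC50 from Hill fits of concentration-response data.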

[14] = Cell Viability - LYMP2-003 (AID 965);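 also: cells exposed to compounds for 24 h before reading; nearly all actives have a fitted effect of over 50% in size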
Outline: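 Human lymphoblastoid LYMP2-003 cells, 2500/well, exposed to compounds for 24 h at 37 C in complete medium. Viability read as intracellular ATP by CellTiter-Glo luminescence; AC50 from Hill-equation fits of qHTS concentration-response data.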

[15] = Cell Viability - LYMP2-004 (AID 966); also: nearly all actives have a fitted effect of over 65% in size
Outline: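 Human lymphoblastoid cells (2500/well) in complete medium were treated with compounds for 24 hr at 37 C, then intracellular ATP was measured by CellTiter-Glo luminescence. AC50 values came from Hill-equation fits of concentration-response data.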

[16] = Cell Viability - LYMP2-005 (AID 967); also: series mostly up to about 92 µM
Outline: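 Human lymphoblastoid LYMP2-005 cells, 2,500 per well in complete medium, rested 5 h at 37C then compound-treated 24 h at 37C. Intracellular ATP read by CellTiter-Glo luminescence after 30 min at room temperature; AC50 from Hill-equation fits of concentration-response data.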

[17] = Cell Viability - LYMP2-009 (AID 968); also: series mostly up to about 92 µM; nearly all actives have a fitted effect of over 55% in size
[18] = Cell Viability - LYMP2-011 (AID 969); also: nearly all actives have a fitted effect of over 60% in size
Outline: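 Human lymphoblastoid cells (2500/well) were plated in complete medium, preincubated 5 hr at 37 C, then exposed to compounds for 24 hr at 37 C. Intracellular ATP was read by CellTiter-Glo luminescence, and AC50 came from Hill-equation concentration-response fits.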

[19] = Cell Viability - LYMP2-013 (AID 970); also: series mostly up to about 92 µM; nearly all actives have a fitted effect of over 55% in size
Outline: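 Human lymphoblastoid cells, 2500/well, were preincubated 5 hr at 37 C, then treated with compounds for 24 hr at 37 C in complete medium. Intracellular ATP was read by CellTiter-Glo luminescence; AC50 from Hill-equation fits of concentration-response data.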

[20] = Cell Viability - LYMP2-017 (AID 972); also: series mostly up to about 92 µM; nearly all actives have a fitted effect of over 55% in size
Outline: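 Human lymphoblastoid cells (2500/well) were seeded in complete medium, held 5 hr at 37 C, then exposed to compounds for 24 hr at 37 C. Intracellular ATP was read by CellTiter-Glo luminescence after 30 min at room temperature, with AC50 values from Hill-equation fits.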

[21] = Cell Viability - LYMP2-019 (AID 973); also: nearly all actives have a fitted effect of over 55% in size
Outline: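 Human lymphoblastoid cells were seeded at 2500 cells/well, preincubated 5 hr at 37 C, then exposed to compounds for 24 hr at 37 C in complete medium. Intracellular ATP was measured by CellTiter-Glo luminescence; AC50 from Hill fits.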

[22] = Cell Viability - LYMP2-021 (AID 974)
Outline: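 Human lymphoblastoid cells (2500/well) were preincubated 5 hr at 37 C, then exposed to compounds for 24 hr at 37 C in complete medium. Intracellular ATP was read by CellTiter-Glo luminescence; AC50 came from Hill-equation fits of concentration-response data.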

Measured: Potency

O=C(/C=C/c1ccc(O)c(O)c1)O[C@@H](C(=O)O)[C@@H](OC(=O)/C=C/c1ccc(O)c(O)c1)C(=O)O
inactive: all assays above
